Experimental findings from PubChem BioAssay (Tox21) are described below.

Several values for one entry are separate records, joined by “and”; a condition that tells them apart may be missing. Equal values may be shown once. Records with an inconclusive call do not appear. Some structures have more than one record in an assay (separate samples or runs), and their calls can disagree. Activity calls are given as the source filed them. Unless noted, the call rests on the fitted dose curve.

The nature of test [1]: qHTS assay to identify small molecule antagonists of the sonic hedgehog signaling (Shh) pathway (AID 1259369). Further: nearly all actives have a fitted effect of over 45% in size. Further: potency means the concentration at half of the fitted maximal effect. The note with it: NIH/3T3 Gli1-Luc reporter, Shh antagonist, luminescence 24 h; series mostly up to 92.4 µM. In outline: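 Luminescence readout: firefly Luc under Gli1 response element in 3T3Gli1-Luc cells (NIH/3T3 clone). Antagonist mode, stimulation by conditioned medium; compound exposure 24hr at 37 C, 5% CO2.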
Background: qHTS replaces the single test concentration by a dilution series.

Test [2] concerns the target Estrogen receptor beta (Homo sapiens) (UniProt Q92731). The experiment in a line: qHTS assay to identify small molecule antagonists of the estrogen receptor beta (ER-beta) signaling pathway (AID 1259378; active means well fitted inhibition curve with a large enough effect in the signal ratio in the repeat runs, not every such curve was filed as active; the % refers to the signal ratio; further: potency means the concentration at half of the fitted maximal effect). To be noted: ER-beta-UAS-bla HEK293T, beta-lactamase FRET ratio, 16 h; series mostly up to 92.4 µM. In outline: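 ER-beta-UAS-bla HEK293T cells in 2% charcoal-stripped FBS medium treated with compound plus 1nM final 17-beta-estradiol for 16 hr at 37C. Beta-lactamase reporter read by FRET substrate fluorescence after 2 hours at room temperature.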

The nature of test [3]: qHTS assay to identify small molecule agonists of the androgen receptor (AR) signaling pathway in the presence of an antagonist - cell viability counter screen (AID 1259379; active means well fitted curve in the direction sought with a large enough effect in the repeat runs; an effect the other way counts as inactive or inconclusive; further: nearly all actives have a fitted effect of over 25% in size; further: potency means the concentration at half of the fitted maximal effect). To be noted: MDA-kb2 viability, CellTiter-Fluor, 16 h; series mostly up to 92.4 µM. In outline:
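Viability counter screen: CellTiter-Fluor fluorescence, measured in the same wells as the luciferase read-out. MDA-kb2 cells, 3,000/well, with nilutamide at 3.0uM final and compounds at 15 concentrations, 16 hr at 37C, 0% CO2.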

Test [4] is described as follows: qHTS assay to identify small molecule agonists of the estrogen receptor beta (ER-beta) signaling pathway - cell viability counter screen (AID 1259380; active means well fitted curve in the direction sought with a large enough effect in the repeat runs; an effect the other way counts as inactive or inconclusive; further: nearly all actives have a fitted effect of over 30% in size; further: potency means the concentration at half of the fitted maximal effect). The note with it: ER-beta-bla HEK293T viability, CellTiter-Glo luminescence, 16 h; series mostly up to 92.4 µM. In outline: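 Luminescence read-out (CellTiter-Glo, 30 min, room temp) taken in the same wells as the beta-lactamase reporter assay; ER-beta-UAS-bla HEK293T cells exposed to DMSO-dissolved compounds for 16 hr at 37C in 2% charcoal-stripped FBS medium.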

Test [5] is described as follows: qHTS assay to identify small molecule antagonists of the estrogen receptor beta (ER-beta) signaling pathway - cell viability counter screen (AID 1259382; active means well fitted curve in the direction sought with a large enough effect in the repeat runs; an effect the other way counts as inactive or inconclusive; further: nearly all actives have a fitted effect of over 55% in size; further: potency means the concentration at half of the fitted maximal effect). The note with it: ER-beta-UAS-bla HEK293T viability, CellTiter-Glo luminescence, 16 h; series mostly up to 92.4 µM. In outline: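 Luminescent ATP read-out (CellTiter-Glo, 30 min, RT) taken in the same wells as the bla reporter assay. HEK293T ER-beta-UAS-bla cells in 2% charcoal-stripped FBS were exposed to compounds with 1nM E2 for 16 hr at 37C.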

Test [6] in a line: qHTS assay to identify small molecule agonists or antagonists of the thyroid stimulating hormone receptor (TSHR) signaling pathway - wild type cell line counter screen (AID 1259384). To be noted: HEK293 wild type, cAMP HTRF counter-screen; series mostly up to 92.4 µM. In outline:
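Wild-type Hek293 cells, 800/well, 18 h at 37C, then compound with Ro20-1724 for 30 min RT. cAMP by HTRF (cAMP-d2/anti-cAMP cryptate), 1 h RT, fluorescence read. 15 concentrations, triplicates.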

Test [7] concerns the target Thyrotropin receptor (Homo sapiens) (UniProt P16473). The test is described as follows: qHTS assay to identify small molecule antagonists of the thyroid stimulating hormone receptor (TSHR) signaling pathway (AID 1259385). Further: nearly all actives have a fitted effect of over 20% in size. To be noted: TSHR-HEK293 cAMP HTRF, TSH-stimulated antagonist mode; series mostly up to 92.4 µM. In outline: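 TSHR-HEK293 cells (800/well) plated 18 h, then compounds with Ro20-1724 and TSH at 1.5 ng/mL final, 30 min at room temperature. cAMP quantified by HTRF (cAMP-d2/anti-cAMP-cryptate, 1 h); 15 concentrations in triplicate.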

Test [8] has as its target Estrogen receptor (Homo sapiens) (UniProt P03372). The experiment in a line: qHTS assay to identify small molecule agonists of the estrogen receptor alpha (ER-alpha) signaling pathway in the presence of an antagonist (AID 1259383). Further: nearly all actives have a fitted effect of over 15% in size. Further: potency means the concentration at half of the fitted maximal effect. The note with it: VM7Luc4E2 cells, ERE-luciferase, +ICI-182,780, 22 h; series mostly up to 92.4 µM. In outline: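 Luciferase luminescence (ONE-Glo, 30min at room temperature) measured in VM7Luc4E2 cells after 22hr compound exposure at 15 concentrations, with 10.0nM ICI-182,780 final present; cells express endogenous ER-alpha and carry four EREs upstream of luciferase.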

Test [9] has as its target Androgen receptor (Homo sapiens) (UniProt P10275). The experiment in a line: qHTS assay to identify small molecule agonists of the androgen receptor (AR) signaling pathway in the presence of an antagonist (AID 1259381). Further: nearly all actives have a fitted effect of over 15% in size. To be noted: MDA-kb2 MMTV-luciferase, AR agonist + nilutamide, 16 h; series mostly up to 92.4 µM. In outline:
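Luciferase read-out (ONE-Glo, 30min room temperature) in MDA-kb2 MMTV-reporter cells; agonist mode run in presence of AR antagonist nilutamide, 3.0uM final. Compounds tested as 15-point series, 16hr exposure at 37C, 0% CO2.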

Estrogen receptor beta (Homo sapiens), sequence (Q92731 whole entry, looked up): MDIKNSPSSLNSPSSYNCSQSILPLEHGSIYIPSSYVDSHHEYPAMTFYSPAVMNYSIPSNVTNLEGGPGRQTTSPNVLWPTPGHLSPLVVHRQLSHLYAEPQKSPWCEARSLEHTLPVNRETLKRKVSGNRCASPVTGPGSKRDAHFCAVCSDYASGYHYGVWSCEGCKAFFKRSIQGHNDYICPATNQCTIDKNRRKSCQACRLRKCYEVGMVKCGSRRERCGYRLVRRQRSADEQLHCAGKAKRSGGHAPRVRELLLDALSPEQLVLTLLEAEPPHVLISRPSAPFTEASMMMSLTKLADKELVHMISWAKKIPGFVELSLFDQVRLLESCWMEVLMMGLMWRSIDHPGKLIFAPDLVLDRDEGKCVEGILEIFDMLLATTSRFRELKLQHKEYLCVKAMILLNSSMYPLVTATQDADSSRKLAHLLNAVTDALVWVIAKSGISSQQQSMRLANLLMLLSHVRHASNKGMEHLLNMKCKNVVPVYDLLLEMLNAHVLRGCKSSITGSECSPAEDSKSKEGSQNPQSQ
Estrogen receptor (Homo sapiens), sequence (P03372 whole entry, looked up): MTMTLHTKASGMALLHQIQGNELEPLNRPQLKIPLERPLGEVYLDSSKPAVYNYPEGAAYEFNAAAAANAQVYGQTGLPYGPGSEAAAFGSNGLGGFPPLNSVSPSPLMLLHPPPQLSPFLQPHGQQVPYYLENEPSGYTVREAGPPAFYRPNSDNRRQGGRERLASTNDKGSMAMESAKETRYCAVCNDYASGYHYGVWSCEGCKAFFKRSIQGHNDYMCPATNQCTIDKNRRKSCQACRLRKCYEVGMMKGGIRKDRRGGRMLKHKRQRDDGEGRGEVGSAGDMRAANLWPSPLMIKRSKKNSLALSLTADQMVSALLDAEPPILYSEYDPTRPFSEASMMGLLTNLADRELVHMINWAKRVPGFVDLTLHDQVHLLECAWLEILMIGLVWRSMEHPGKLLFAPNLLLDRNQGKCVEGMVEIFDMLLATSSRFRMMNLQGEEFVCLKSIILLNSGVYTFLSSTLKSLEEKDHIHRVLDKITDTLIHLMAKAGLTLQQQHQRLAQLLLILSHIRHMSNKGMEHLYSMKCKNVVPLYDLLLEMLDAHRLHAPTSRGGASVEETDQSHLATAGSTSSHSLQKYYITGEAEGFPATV
Thyrotropin receptor (Homo sapiens), sequence (P16473 whole entry, looked up): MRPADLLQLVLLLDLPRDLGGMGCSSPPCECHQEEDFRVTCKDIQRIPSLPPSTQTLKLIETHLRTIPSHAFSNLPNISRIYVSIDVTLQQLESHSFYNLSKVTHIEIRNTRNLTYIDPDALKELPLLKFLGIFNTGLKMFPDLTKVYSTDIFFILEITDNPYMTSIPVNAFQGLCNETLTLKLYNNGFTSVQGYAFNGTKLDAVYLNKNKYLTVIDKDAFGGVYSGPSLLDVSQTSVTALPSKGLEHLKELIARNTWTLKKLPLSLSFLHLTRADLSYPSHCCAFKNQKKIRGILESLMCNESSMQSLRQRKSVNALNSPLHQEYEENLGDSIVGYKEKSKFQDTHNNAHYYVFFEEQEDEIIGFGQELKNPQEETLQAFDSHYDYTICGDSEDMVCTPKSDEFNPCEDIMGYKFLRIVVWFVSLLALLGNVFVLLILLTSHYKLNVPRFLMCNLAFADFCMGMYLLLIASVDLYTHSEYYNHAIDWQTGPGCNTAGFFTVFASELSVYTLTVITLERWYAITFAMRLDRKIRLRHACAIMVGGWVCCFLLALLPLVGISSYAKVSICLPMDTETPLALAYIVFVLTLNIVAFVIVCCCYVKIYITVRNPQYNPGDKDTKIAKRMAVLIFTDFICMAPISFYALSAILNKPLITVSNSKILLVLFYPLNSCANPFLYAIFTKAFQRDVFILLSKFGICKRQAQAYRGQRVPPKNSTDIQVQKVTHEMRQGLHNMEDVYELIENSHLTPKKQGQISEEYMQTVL
Androgen receptor (Homo sapiens), sequence (P10275 whole entry, looked up): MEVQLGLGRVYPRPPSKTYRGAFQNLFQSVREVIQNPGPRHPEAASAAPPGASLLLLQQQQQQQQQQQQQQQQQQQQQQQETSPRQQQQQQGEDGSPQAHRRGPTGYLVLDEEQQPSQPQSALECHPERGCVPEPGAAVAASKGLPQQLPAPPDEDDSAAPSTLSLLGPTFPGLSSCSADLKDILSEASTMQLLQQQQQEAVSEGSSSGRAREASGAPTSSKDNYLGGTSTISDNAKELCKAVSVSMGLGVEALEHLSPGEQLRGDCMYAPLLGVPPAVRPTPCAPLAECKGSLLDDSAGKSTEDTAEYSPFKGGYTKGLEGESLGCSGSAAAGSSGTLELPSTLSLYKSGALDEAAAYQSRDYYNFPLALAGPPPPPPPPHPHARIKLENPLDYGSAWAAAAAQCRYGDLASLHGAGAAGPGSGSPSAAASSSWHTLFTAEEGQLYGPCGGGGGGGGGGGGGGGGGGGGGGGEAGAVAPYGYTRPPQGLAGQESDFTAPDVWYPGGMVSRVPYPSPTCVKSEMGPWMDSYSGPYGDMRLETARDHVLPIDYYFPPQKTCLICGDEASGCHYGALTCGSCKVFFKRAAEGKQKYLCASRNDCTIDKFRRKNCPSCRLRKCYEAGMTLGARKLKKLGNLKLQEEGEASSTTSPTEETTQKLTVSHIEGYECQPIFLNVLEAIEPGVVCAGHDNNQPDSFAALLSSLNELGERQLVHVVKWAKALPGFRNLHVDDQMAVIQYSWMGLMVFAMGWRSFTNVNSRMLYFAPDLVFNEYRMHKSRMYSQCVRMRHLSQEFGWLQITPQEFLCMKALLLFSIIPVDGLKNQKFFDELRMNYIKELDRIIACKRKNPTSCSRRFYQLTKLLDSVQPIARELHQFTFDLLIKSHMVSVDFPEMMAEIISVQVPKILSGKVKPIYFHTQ

Consider `CC(O)CN(CC(C)O)CC(C)O` (stereo not given), for which the Potency result in [1], in [2], in [3], in [4], in test [5] and in [6] was “inactive” in each case. In [7], the Potency result is “inactive”.

In the case of `CCNCC`, the Potency entry in test [1], in [2], in test [3], in [4], in test [5] and in test [6] was “inactive” throughout. Also, the Potency result in test [7] is “inactive”.

Turning to `Cc1cc(Cl)ccc1N=CN(C)C`, the Potency entry in [1], in test [2], in [3], in [4], in test [5] and in test [6] was “inactive” in each case. Also, the Potency result in test [7] was “inactive”.

As for `C=C(C)C#N`, the Potency entry in test [1], in [2], in [3], in test [4], in [5] and in test [8] was “inactive” each time. Besides, the Potency entry in test [6] and in test [7] was “inactive” throughout.

In the case of `N#Cc1cccnc1`, the Potency result in test [1], in test [2], in [3], in test [4], in test [5] and in test [8] was “inactive” in each case. In addition, the Potency result in test [6] and in test [7] was “inactive” throughout.

On to `COc1ccc(CO)cc1`, for which the Potency entry in test [1], in test [2], in test [3], in test [4], in test [5] and in test [6] was “inactive” throughout. Besides, in test [7], the Potency entry was “inactive”.

Regarding `Oc1ccc(Cl)cc1Cl`, the Potency entry in test [1], in test [2], in [3], in test [4], in test [5] and in test [8] was “inactive” each time.

As for `Cc1cccc(N=Nc2ccc(N(C)C)cc2)c1`, the Potency result in test [1], in test [2], in test [5], in test [6] and in test [7] was “inactive” throughout. For the same compound, the Potency in [3] was 39.2 µM (active) and 30.6 µM (active); in test [4], 31.2 µM (active); in test [8], 247 nM (active) and 273 nM (active).

`CCCCCCCCCCCCCl`: the Potency result in [1], in [2], in [3], in test [4], in [5] and in test [8] was “inactive” in each case. Moreover, the Potency result in [6] and in [7] was “inactive” each time.

`ClCc1ccccn1`: the Potency result in test [1], in test [2], in test [3], in test [4], in test [5] and in test [8] was “inactive” each time. Besides, the Potency result in [6] and in test [7] was “inactive” throughout.

Take `CCC/C=N/O`: the Potency entry in test [1], in test [2], in [3], in test [4], in test [5] and in test [8] was “inactive” in each case.

Consider `CC(C)(c1ccc(OCC2CO2)cc1)c1ccc(OCC2CO2)cc1` (stereo not given), for which the Potency in [1] was 15.6 µM (active); in [4], 61.9 µM (active); in [5], 43.8 µM (active) and inactive. Besides, the Potency entry in [3], in [8], in test [6] and in test [7] was “inactive” in each case. Further, the result in test [9] was inactive.

Regarding `Cc1ccc([N+](=O)[O-])cc1`, the Potency entry in test [1], in test [2], in test [3], in test [4], in [5] and in test [8] was “inactive” in each case. The Potency entry in test [6] and in test [7] was “inactive” each time.

In the case of `CCCCCCCCCC(CC)c1ccc(S(=O)(=O)O)cc1` (stereo not given), the Potency result in test [1] and in test [3] was “inactive” in each case.

For `CCCCCCCC[N+](C)(CCCCCCCC)CCCCCCCC`, the Potency is 193 nM (active) and 48.6 nM (active) and 306 nM (active) in test [1]; 17.2 µM (active) in [2]; 12.2 µM (active) and 2.73 µM (active) and 24.3 µM (active) in test [3]; 12.2 µM (active) and 27.3 µM (active) and 30.6 µM (active) in [4]; 12.2 µM (active) and 43.3 µM (active) and 24.3 µM (active) in test [5]. Besides, the Potency result in test [8], in [6] and in test [7] was “inactive” throughout.

On to `CC(C)CON=O`, for which the Potency entry in test [1], in test [2], in [3], in [4], in [5] and in test [8] was “inactive” throughout. Also, the Potency entry in test [6] and in test [7] was “inactive” throughout.

Take `O=P(OCCCl)(OCCCl)OCCCl`: the Potency entry in test [1], in [2], in test [3], in test [4] and in test [5] was “inactive” throughout.

Turning to `O=NN1CCOCC1`, the Potency result in test [1], in [2], in test [3], in test [4], in test [5] and in [8] was “inactive” throughout. The Potency entry in test [6] and in test [7] was “inactive” throughout.

`CC(C)(c1ccccc1)c1ccc(O)cc1`: the Potency in [1] was 27.1 µM (active) and 30.6 µM (active); in test [2], 4.82 µM (active) and 7.7 µM (active); in test [4], 60.6 µM (active); in [5], 68 µM (active); in test [8], 15.2 µM (active) and 15.4 µM (active). Further, the Potency result in test [3], in [6] and in test [7] was “inactive” throughout.

With `COc1ccc(O)c(C(C)(C)C)c1`, the Potency entry in test [1], in [2], in test [3], in test [4], in test [5] and in [8] was “inactive” each time. For the same compound, the Potency entry in test [6] and in test [7] was “inactive” in each case.

Regarding `Nc1ccc2ccccc2c1`, the Potency entry in test [1], in test [2], in test [3], in [4], in test [5] and in [8] was “inactive” in each case.

On to `CC1(C)Cc2cccc(O)c2O1`, for which the Potency entry in test [1], in test [2], in test [3], in [4], in [5] and in test [8] was “inactive” in each case. Also, the Potency result in [6] and in test [7] was “inactive” each time.

For the compound `ClC(Cl)(Cl)c1ccccc1`, the Potency entry in [1], in test [2], in test [3], in [4], in test [5] and in test [8] was “inactive” each time. Further, the Potency entry in test [6] and in [7] was “inactive” in each case.

Take `CCCCOC(=O)COC(=O)c1ccccc1C(=O)OCCCC`: the Potency result in [1], in [2], in [3], in test [4], in [5] and in test [8] was “inactive” in each case.

Turning to `CSc1nc(NC(C)C)nc(NC(C)C)n1`, the Potency in [1] is 0.766 µM (active). Further, the Potency entry in test [2], in test [3], in test [4], in [5] and in test [8] was “inactive” in each case.

On to `Clc1ccccc1-c1nnc(-c2ccccc2Cl)nn1`, for which the Potency result in test [1], in [2], in test [3], in test [4], in [5] and in test [8] was “inactive” in each case. Moreover, the Potency result in test [6] and in [7] was “inactive” each time.

Regarding `CCOC(=O)c1ccccc1N`, the Potency result in [1], in test [2], in test [3], in [4], in [5] and in [8] was “inactive” in each case. In addition, the Potency entry in [6] and in [7] was “inactive” throughout.

Consider `CNC(=O)CSP(=S)(OC)OC`, for which the Potency in [1] is 14.1 µM (active) and inactive. Moreover, the Potency entry in [2], in test [3], in [4], in [5], in [8] and in [6] was “inactive” in each case. Moreover, in test [7], the Potency entry is “inactive”.

As for `Cn1c(-c2ccccc2)cc(-c2ccccc2)[n+]1C`, the Potency in [1] was 306 nM (active) and inactive; in test [3], 24.3 µM (active) and 19.3 µM (active). The Potency result in test [2], in [4], in test [5], in [8], in test [6] and in test [7] was “inactive” in each case.

In the case of `O=C1Nc2ccc(Cl)cc2C(c2ccccc2)=NC1O` (stereo not given), in [2], the Potency entry is “inactive”.
